Screens from PubChem.
ssDAF12 agonist – S. stercoralis DAF-12 nuclear receptor activators, primary screen, cell-based, luminescence, HEK293, GRIP1 co-expression, lit1-tk-luc | HEK293 ssDAF-12/GRIP1 lit1-tk-luc reporter; % of 3 µM dafachronic acid response | activation, % at 6.8 µM | Nuclear hormone receptor DAF-12 (Strongyloides stercoralis) | 370,000 tested, 1% active;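 active = activation above the mean over all tested compounds plus 3 SD, cut at about 0.9% in these data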
DAX1 inh-1 – DAX1 (NR0B1) inhibitors on StAR promoter, primary screen, cell-based, luminescence, SF-1 (NR5A1), full-length DAX-1; HEK293T StAR-luciferase reporter, SF-1/DAX-1 repression relief; inhibition, % at 6.8 µM; 370,000 tested, 1.1% active; AID 652010, 2013;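 active = inhibition above the mean over all tested compounds plus 3 SD, cut at about 3.6% in these data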;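 note: higher inhibition means more luminescence from relief of DAX-1 repression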
hgDAF-12 ag – H. glycines DAF-12 receptor agonists, primary screen, cell-based, luminescence, HEK293, GAL4 fusion, UAS-luciferase. Nuclear hormone receptor DAF-12 (Heterodera glycines), GAL4 fusion. HEK293 GAL4-hgDAF12 UAS-luciferase reporter, agonist luminescence; normalized to butyrate control. activation, % at 6.8 µM. 370,000 tested, 1.8% active;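 active = activation above a cutoff set at the mean of all screened compounds plus 3 SD, cut at about 10% in these data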
DAX1 inh-2 – DAX1 (NR0B1) inhibitors, primary screen, cell-based, HEK293, Gal4-DAX1, luciferase luminescence | Nuclear receptor subfamily 0 group B member 1 (Homo sapiens), P51843 | HEK293 Gal4-DAX1 luciferase reporter | inhibition, % at 6.75 µM | 340,000 tested, 0.99% active;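 active = inhibition above the mean over all tested compounds plus 3 SD, cut at about 4.2% in these data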;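 note: inhibition shows as a rise in luminescence from relieved DAX1 repression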
hcDAF-12 act – H. contortus DAF-12 nuclear receptor activators, primary screen, cell-based, luminescence, HEK293, lit1-tk-luc reporter | activation, % at 6.8 µM | 370,000 tested, 1.4% active | HEK293 hcDAF-12 lit1-tk-luc reporter; 0% DMSO, 100% Δ7-dafachronic acid;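 active = activation above the mean of all tested compounds plus 3 SD, cut at about 5.5% in these data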
DAX1 inh confirm – DAX1 (NR0B1) inhibitors relieving SF-1 repression, confirmation, cell-based, luminescence, HEK293T, full-length DAX-1, SF-1 activated StAR promoter | shares compounds with DAX1 inh-1 | HEK293T StAR-promoter luciferase reporter, SF-1/DAX-1 repression | inhibition, % at 6.8 µM | 2,400 tested, 87% active | AID 652134, 2013;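 active = inhibition above the average of every tested compound plus 3 SD, cut at about 3.8% in these data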
Target sequence (P51843 whole entry, looked up): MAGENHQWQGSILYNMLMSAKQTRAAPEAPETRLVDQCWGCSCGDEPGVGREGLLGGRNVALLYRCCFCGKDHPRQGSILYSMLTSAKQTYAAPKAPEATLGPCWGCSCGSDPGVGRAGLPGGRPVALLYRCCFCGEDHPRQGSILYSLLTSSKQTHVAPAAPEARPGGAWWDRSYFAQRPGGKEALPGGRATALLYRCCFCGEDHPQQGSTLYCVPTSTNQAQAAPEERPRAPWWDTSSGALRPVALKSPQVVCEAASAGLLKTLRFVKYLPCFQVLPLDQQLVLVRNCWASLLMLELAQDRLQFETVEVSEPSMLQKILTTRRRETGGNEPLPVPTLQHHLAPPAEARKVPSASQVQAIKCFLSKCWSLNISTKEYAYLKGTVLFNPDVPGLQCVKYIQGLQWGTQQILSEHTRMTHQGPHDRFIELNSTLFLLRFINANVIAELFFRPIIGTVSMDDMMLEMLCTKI
SF1 AF2mut Luc – StAR reporter signal changes without DAX1, counter-screen for DAX1 inhibitor project, cell-based, luminescence, AF-2 mutant SF-1, transactivation; shares compounds with DAX1 inh-1; HEK293 StAR-luciferase, SF-1 AF2 mutant; inhibition, % at 6.8 µM; 2,400 tested, 78% active; AID 652136, 2013;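 active = inhibition above the mean of all tested compounds plus 3 SD, cut at about 3% in these data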
LXRb hcDAF ctr – LXR agonists, Gal4 luciferase reporter, confirmation, counter-screen for hcDAF-12 agonist project, cell-based, luminescence, HEK293, H. contortus campaign; shares compounds with hcDAF-12 act; 3,400 tested, under 10 active; HEK293 Gal4-LXR tk-luc reporter, 24 h; normalized: DMSO 0%, positive control 100%; AID 743027, 2013; activation, % at 6.8 µM;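 active = mean percent activation of the reporter above a cutoff set as the average over tested compounds plus their standard deviation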
hcDAF12 ag – H. contortus DAF-12 receptor agonists, confirmation, cell-based, luminescence, HEK293, lit1-tk-luc, triplicate | shares compounds with hcDAF-12 act | HEK293 hcDAF-12 lit1-tk-luc reporter; % of Δ7-dafachronic acid response | activation, % at 6.8 µM | 3,400 tested, 61% active | AID 743032, 2013;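 active = mean activation across triplicate tests above the threshold derived from the earlier primary screen, cut at about 5.5% in these data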
hgDAF12 ag – H. glycines DAF-12 receptor agonists, confirmation, cell-based, luminescence, HEK293, GAL4-LBD fusion; shares compounds with hgDAF-12 ag; HEK293 GAL4-hgDAF12 luciferase reporter, agonist mode; percent of butyrate response; activation, % at 6.8 µM; 3,300 tested, 80% active; AID 743050, 2013;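 active = mean activation over triplicate wells above the hit cutoff derived from the earlier primary screen, cut at about 11% in these data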
LXR ag 2 – LXR agonists, Gal4 luciferase reporter, confirmation, counter-screen for hgDAF-12 agonist project, cell-based, luminescence, HEK293, H. glycines campaign; shares compounds with hgDAF-12 ag; 24 h; activation, % at 6.8 µM; 3,300 tested, under 10 active;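 active = mean activation of the triplicate above a set limit carried over from the primary screen, none filed active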
Hits are given with their value; - = inactive; . = no result shown. This is a sample that favours compounds with a hit; in the whole collection about 4.1% have one here.

SMILES	ssDAF12 agonist	DAX1 inh-1	hgDAF-12 ag	DAX1 inh-2	hcDAF-12 act	DAX1 inh confirm	SF1 AF2mut Luc	LXRb hcDAF ctr	hcDAF12 ag	hgDAF12 ag	LXR ag 2
Fc1cccc(Cc2c(-c3ccco3)nc3c4ccccc4ccn23)c1	3.7	-	12.7	.	6.7	.	.	-	9.5	.	.
O=C(Nc1ccc2c(c1)OCO2)C(=O)c1c[nH]c2ccccc12	-	17.9	13.5	-	9.3	16.7	6.5	.	.	18.7	-
COc1cccc(-c2nc3ccccc3s2)c1O	3.5	7.0	24.9	-	16.4	17.9	8.4	-	14.8	21.2	-
COc1ccc(-n2nc(C(=O)NCC(=O)NCCCN3CC(C)CC(C)C3)c3ccccc3c2=O)cc1 (stereo unspecified)	-	-	-	-	-	.	.	.	.	.	.
Nc1ccc(C(=O)Nc2nc3ccccc3s2)cc1	1.2	5.3	21	-	6.6	5.6	3.0	-	8.7	21	-
CCOC(=O)c1sc(=NC(=O)c2ccccc2)n(C)c1C	2.2	4.6	13	-	16	15	9.6	-	14	18	-
COc1ccc(C(=O)Nc2cccc(OC)c2)cc1	1.0	5.4	16	-	-	14	-	.	.	16	-
C=CCN1C(=O)[C@@H](CC(=O)NCc2cccc3ccccc23)[C@]2(C(=O)OC)CCCCC=C12	-	-	-	.	-	.	.	.	.	.	.
COc1ccc2nc(NC(=O)c3ccoc3C)sc2c1	-	5.5	15	-	9.9	14	4.4	-	5.9	19	-
COc1cccc(/C=C/C(=O)Nc2ccc3c(c2)OCCO3)c1OC	-	10	19	-	7.7	11	5.3	-	5.9	17	-
COc1cc(NC(=O)c2cnn3c(C)cc(C)nc23)cc(OC)c1OC	-	.	-	.	-	.	.	.	.	.	.
C=C(C)Cn1c2ccc(NC(=O)CCOCC)cc2c(=O)n1C	-	-	-	.	-	.	.	.	.	.	.
COc1cccc(N=c2oc3ccc(OC)cc3cc2-c2nc3ccccc3[nH]2)c1	3.6	4.7	16	-	15	-	-	-	6.3	-	-
COc1ccc(/C=C2\CCc3ccccc3C2=O)cc1OC	-	-	-	-	-	.	.	.	.	.	.
CCOc1cc(CCNC(=O)c2cc3sccc3n2CC)ccc1OC	-	-	-	.	-	.	.	.	.	.	.
NC(=O)c1ccccc1N/C=C/C(=O)c1ccc(Cl)cc1Cl	-	6.3	16	-	8.1	17	7.6	-	8.2	17	-
COc1ccc(Cc2nc3ccccc3c(=O)n2N)cc1OC	-	-	-	-	-	.	.	.	.	.	.
Cc1ccn2c(c1)nc(=S)n2C(=O)c1ccccc1	-	6.5	15.0	4.5	6.7	8.0	-	-	11.6	10.8	-
C=CCN(CC#Cc1ccccc1)Cc1ccc(OC)cc1	-	-	-	.	-	.	.	.	.	.	.
O=C(CCCc1ccccn1)c1cccc2ccccc12	1.1	5.6	15	-	12	13	5.7	-	9.6	15	-
Nc1c(C(=O)Nc2cccc(F)c2)nnn1-c1ccc2c(c1)OCCO2	-	4.5	17.0	-	7.0	15.8	5.2	-	8.4	18.1	-
C=CCNc1nc(-c2ccc3c(c2)OCCO3)cs1	1.1	14	20	-	6.7	16	7.4	-	7.5	18	-
O=C(NC1CCCCC1)c1ccc(-c2ccccc2F)o1	2.0	8.7	20	-	10	18	6.2	-	6.1	19	-
CCc1ccc2cc3c(cc2n1)C(=O)c1ccccc1-3	3.6	9.5	20.5	.	17.2	10.7	6.4	-	16.1	22.6	-
Cc1cc(NC(=O)NC(C(F)(F)F)C(F)(F)F)no1	-	-	-	-	-	.	.	.	.	.	.
SMILES	ssDAF12 agonist	DAX1 inh-1	hgDAF-12 ag	DAX1 inh-2	hcDAF-12 act	DAX1 inh confirm	SF1 AF2mut Luc	LXRb hcDAF ctr	hcDAF12 ag	hgDAF12 ag	LXR ag 2
COc1ccc(NC(=S)N2CCC(N(C)CC3CCCO3)CC2)cc1Cl (stereo unspecified)	-	-	-	-	-	.	.	.	.	.	.
O=C(Nc1n[nH]c(=S)s1)c1ccc2ccccc2c1	-	16	14	-	-	13	6.3	.	.	13	-
CC(=O)N/N=C\c1cccc(OC/C=C/c2ccccc2)c1	-	10.2	13.7	-	-	8.9	5.2	.	.	15.8	-
CC(=O)c1ccc(OCc2cc(C(=O)N3CC[C@@H]4CCCC[C@H]4C3)no2)cc1	-	-	-	-	-	.	.	.	.	.	.
COc1cccc(-c2noc(-c3ccc4c(c3)OCO4)n2)c1	1.8	6.1	17	4.3	-	13	4.0	.	.	17	-
Cc1cc(C(=O)CSc2cccc[n+]2[O-])c(C)n1-c1ccccc1	-	8.1	16	-	7.5	17	7.8	-	7.2	13	-
COC(=O)c1cc(NC(=O)NC2CCCCN(Cc3ccc(Cl)cc3)C2=O)cc(C(=O)OC)c1 (stereo unspecified)	-	-	-	.	-	.	.	.	.	.	.
CCc1ccc(OCC(=O)Nc2ccc3oc(=O)ccc3c2)cc1	-	-	-	-	-	.	.	.	.	.	.
